Our source for the Potency, outcome and max response values is PubChem BioAssay (NCATS).

Assay [1] addresses Calcium and integrin-binding protein 1 (Homo sapiens) (UniProt Q99828). In words: Primary qHTS for Identification of Calcium Integrin Binding Protein 1 (CIB1) Competitor (AID 1508620). Further: top concentration of the series differs between compounds; on the % scale 0 is the no-effect control and ±100 the full control effect. The essentials: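 Fluorescence polarization competition: GST-tagged CIB1 (1 uM final) preincubated with compound 15 min at room temperature, then FITC-labelled alphaIIb peptide (100 nM final) added. After 15 min at room temperature, polarization read at Ex 480/Em 540.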
A general note: qHTS replaces the single test concentration by a dilution series.

The target in assay [2] is Glutathione peroxidase 1 (Homo sapiens) (UniProt P07203). As to the kind of experiment: Primary qHTS Assay for Inhibitors of Recombinant Selenoprotein Glutathione Peroxidase 1 (GPX1) (AID 1845191). Further: nearly all actives have a fitted effect of over 65% in size. The essentials: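 GR-coupled assay: compounds preincubated 30 min at room temperature with GPX1, then reaction started with CHP; final 10 nM GPX1, 1 mM GSH, 0.5 mM CHP, 0.5 mM NADPH, 100 nM GR, 0.01% BSA, pH 7.5 Tris buffer. NADPH fluorescence (340/450 nm) read at 0 and 15 min.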

Assay [3] deals with Phospholipid hydroperoxide glutathione peroxidase GPX4 (Homo sapiens) (UniProt P36969). As to the kind of experiment: Primary qHTS Assay for Inhibitors of Recombinant Selenoprotein Glutathione Peroxidase 4 (GPX4) (AID 1845192). Further: on the % scale 0 is the no-effect control and ±100 the full control effect; nearly all actives have a fitted effect of over 65% in size. In short, it runs like this:
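GR-coupled assay: recombinant GPX4 preincubated 30 min with compound at room temperature; final 200 nM GPX4, 1 mM GSH, 0.5 mM cumene hydroperoxide, 0.5 mM NADPH, 100 nM GR, 0.01% BSA, pH 7.5 Tris. NADPH fluorescence (340/450 nm) read at 0 and 15 min.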

Assay [4] deals with Luciferin 4-monooxygenase (Photinus pyralis) (UniProt P08659). In words: Primary firefly luciferase (FLuc) qHTS assay for identification of artifact compounds. (AID 1845220). Further: nearly all actives have a fitted effect of over 60% in size. Particulars: outcome: dose series up to 54.1 µM unless noted. The essentials:
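Titrated compounds were incubated 15 min at RT, protected from light, with luciferin and ATP at 10 uM; reaction started with 10 nM FLuc, luminescence imaged at 5 min, and concentration-response fitted by Hill equation.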

Assay [5] can be described thus: Primary fluorescence-based thiol-reactive (MSTI) qHTS assay for identification of artifact compounds. (AID 1845221).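 Further: thiol-reactive compounds lower the probe fluorescence signal; nearly all actives have a fitted effect of over 65% in size.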 The essentials:
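Compounds were incubated 1 h at room temperature in the dark with the MSTI probe (4 uM) in PBS pH 7.4, 2% DMSO. Signals were normalized between Acetyl-MSTI and MSTI.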

Assay [6] deals with Nanoluciferase (engineered Oplophorus gracilirostris luciferase). In words: Primary Nanoluciferase (NLuc) qHTS assay for identification of artifact compounds. (AID 1845222).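 Further: NLuc secreted into diluted conditioned medium of S16 cells; 0% = DMSO and -100% = no enzyme.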 The essentials:
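qHTS format, against NLuc in S16 cell-conditioned medium. Nano-Glo substrate 1:100 was added after 15 min at room temperature. Luminescence was taken after a further 5 min.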

The test system of another assay is CRL-7250. In words: Cytotoxic Profiling of Annotated Libraries Using Quantitative High-Throughput Screening (AID 1296008). Further: nearly all actives have a fitted effect of over 60% in size. Further: potency means the concentration at half of the fitted maximal effect. On max response: on the % scale 0 is the no-effect control and ±100 the full control effect. As to conditions: Five cell lines viability, CellTiter-Glo ATP luminescence, 48-72 h; max response: hits give low values. In short, it runs like this:
(§1)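 Cells exposed to compounds for 48 or 72 hr at 37 degrees Celsius. Viability read as ATP-coupled luminescence with CellTiter-Glo after 10 min at room temperature.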

A further assay relates to NIH3T3. Described as above. As to conditions: Five cell lines viability, CellTiter-Glo ATP luminescence, 48-72 h; max response: hits give low values. In short, it runs like this:
as §1
Background: ATP-based viability assays read luminescence as a measure of living cells.

A further assay has as its system C33A. In words: Primary qHTS to identify gynecologic anti-cancer compounds using libraries of approved drugs and bioactive compounds (AID 1345084). Further: nearly all actives have a fitted effect of over 55% in size. Further: potency means the concentration at half of the fitted maximal effect. As to conditions: Gynecologic cancer cell panel viability, ATPlite luminescence, 48 h; series mostly up to 57.5 µM. In short, it runs like this: (§2)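 Luminescence from the ATPlite ATP-monitoring reagent indicates viable cell number; lower signal means cytotoxicity. Cells received compound 16 h after seeding and were exposed for 48 h across five concentrations.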

For a further assay, the system named is CAOV3. Described as above. As to conditions: Gynecologic cancer cell panel viability, ATPlite luminescence, 48 h; series mostly up to 57.5 µM. The essentials: as §2
The next assay deals with CASKI. The assay is described as above. Particulars: Gynecologic cancer cell panel viability, ATPlite luminescence, 48 h; series mostly up to 57.5 µM. The essentials:
as §2

The subject of the next assay is Es-2. The description is as above. Particulars: Gynecologic cancer cell panel viability, ATPlite luminescence, 48 h; series mostly up to 57.5 µM. The essentials: as §2
Another assay relates to Hek293T. Described as above. Particulars: Gynecologic cancer cell panel viability, ATPlite luminescence, 48 h, control line for the selectivity index; series mostly up to 57.5 µM. The essentials:
as §2

The subject of another assay is JEG-3. The assay is described as above. Particulars: Gynecologic cancer cell panel viability, ATPlite luminescence, 48 h; series mostly up to 57.5 µM. The essentials:
as §2

Another assay has as its system OV90. The assay is described as above. Particulars: Gynecologic cancer cell panel viability, ATPlite luminescence, 48 h; series mostly up to 57.5 µM. In short, it runs like this: as §2
For another assay, the system named is PA-1. Described as above. Particulars: Gynecologic cancer cell panel viability, ATPlite luminescence, 48 h; series mostly up to 57.5 µM. In short, it runs like this: as §2
For the next assay, the system named is Tov-21-G. Described as above. As to conditions: Gynecologic cancer cell panel viability, ATPlite luminescence, 48 h; series mostly up to 57.5 µM. The essentials: as §2
The next assay relates to Tov112D. Described as above. As to conditions: Gynecologic cancer cell panel viability, ATPlite luminescence, 48 h; series mostly up to 57.5 µM. In short, it runs like this:
as §2

Assay [7] relates to Zika virus NS2B-NS3 protease (unlinked complex). As to the kind of experiment: Primary screen GU Rhodamine qHTS for Zika virus inhibitors: Unlinked NS2B-NS3 protease assay (AID 1347159). Further: on the % scale 0 is the no-effect control and ±100 the full control effect; nearly all actives have a fitted effect of over 60% in size. The essentials:
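Percent inhibition derives from the 15-min fluorescence change (ex 480, em 540 nm), normalized to no-enzyme and no-inhibitor wells. Reactions contained 25 nM NS2B-NS3 complex and 1.5 microM substrate in 10 mM Tris-HCl pH 8.0.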

Assay [8] relates to Zika virus NS2B-NS3 protease (linked construct). In words: Primary screen NINDS Rhodamine qHTS for Zika virus inhibitors (AID 1347160). Further: nearly all actives have a fitted effect of over 55% in size. The essentials:
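In 10 mM Tris-HCl pH 8.0 containing 0.01% Tween 20, linked NS2B-NS3 protease (25 nM final) is exposed to test compounds for 15 min. Cleavage of 1.5 microM Rhodamine110 substrate is tracked by fluorescence over 15 min.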

A number with no mark means an inactive call. Records with an inconclusive call do not appear. The source made the active and inactive calls. The call rests on the fitted dose curve; in most records, active means well fitted curve in the direction sought with a large enough effect; inconclusive means small, poorly fitted or top-dose-only effect, or another doubt; inactive means no such curve, though single readings can be large; an effect the other way counts as inactive or inconclusive. *1 amine or outer side, *2 acyl side, *3 side chain or, on linkers, in order; H or OH if unused. Where a SMILES comes first, the peptide text is derived from it. [ ]: non-standard residue; d: D form. X5 = CC(CC(O[*:1])C(=O)[*:2])C(=O)O; NMeV = CN[CH](C(=O)O)C(C)C; NMeA = CN[CH](C)C(=O)O; βAla = NCCC(=O)O

Calcium and integrin-binding protein 1 (Homo sapiens), sequence (Q99828 whole entry, looked up): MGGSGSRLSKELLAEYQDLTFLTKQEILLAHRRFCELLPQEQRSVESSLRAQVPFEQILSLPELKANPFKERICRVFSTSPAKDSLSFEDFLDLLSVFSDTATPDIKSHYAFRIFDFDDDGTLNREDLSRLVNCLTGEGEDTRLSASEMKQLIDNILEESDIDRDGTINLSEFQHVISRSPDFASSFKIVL
Glutathione peroxidase 1 (Homo sapiens), sequence (P07203 whole entry, looked up): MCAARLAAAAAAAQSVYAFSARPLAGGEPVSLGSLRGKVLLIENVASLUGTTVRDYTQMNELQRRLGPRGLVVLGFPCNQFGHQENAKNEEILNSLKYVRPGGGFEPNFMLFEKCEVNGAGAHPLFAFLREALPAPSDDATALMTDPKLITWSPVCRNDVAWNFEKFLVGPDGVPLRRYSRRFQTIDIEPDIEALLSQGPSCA
Phospholipid hydroperoxide glutathione peroxidase GPX4 (Homo sapiens), sequence (P36969 whole entry, looked up): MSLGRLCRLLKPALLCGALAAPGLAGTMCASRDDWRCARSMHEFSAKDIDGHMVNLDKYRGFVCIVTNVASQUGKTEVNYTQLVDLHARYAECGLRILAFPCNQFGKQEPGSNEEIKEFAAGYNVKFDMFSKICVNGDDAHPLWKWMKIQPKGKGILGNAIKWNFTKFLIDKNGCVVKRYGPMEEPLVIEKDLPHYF

Take `COC(=O)C12C(=O)C(C)(O)C(=O)C1(C)C(C)=CC1C3(C=O)CCC(OC(C)=O)C(C)(C)C3CCC12C` (configuration not stated): the Potency result (in assay [1]; in assay [2]; in assay [3]; in assay [5]; in assay [6]; with C33A) was “inactive” throughout. For the same compound, the Potency entry in the assay with CAOV3, in the assay on CASKI, in the assay on Es-2, in the assay on Hek293T, in the assay with JEG-3 and in the assay with OV90 was “inactive” each time. Besides, the Potency result in the assay on PA-1, in the assay on Tov-21-G and in the assay on Tov112D was “inactive” each time. The outcome in assay [4] is “inactive [at 25.7 µM]”. The max response in the assay with CRL-7250 is -2.11%; in the assay on NIH3T3, -2.03%.

On to `O=C(N[C@H]1CN2CCC1CC2)c1cc2cccc(Cl)c2s1`, for which the Potency entry in assay [7], in assay [8], in assay [1], in assay [2], in [3] and in [5] was “inactive” in each case. Further, the Potency entry (in [6]; in the assay on C33A; in the assay on CASKI; in the assay on Es-2; in the assay with Hek293T; in the assay with JEG-3) was “inactive” each time. Also, the Potency result with OV90, in the assay with PA-1, with Tov-21-G and in the assay on Tov112D was “inactive” throughout. The compound was called inactive in assay [4]. In the assay on CRL-7250, the max response is -12.3%.

Turning to `CCC1CN2CCC3(C(=O)Nc4cccc(O)c43)C2CC1/C(=C/OC)C(=O)OC` (configuration not stated), the Potency result in assay [7], in assay [8], in assay [2], in assay [3], in [5] and in assay [6] was “inactive” each time. Further, the Potency result with C33A, in the assay on CAOV3, with CASKI, in the assay with Es-2, in the assay with Hek293T and in the assay on JEG-3 was “inactive” each time. Also, the Potency result with OV90, in the assay with PA-1, in the assay with Tov-21-G and in the assay on Tov112D was “inactive” throughout. Also, the compound was called inactive in assay [4]. Besides, the max response with CRL-7250 is -15.5%; with NIH3T3 it was 4.67%.

With `CC[C@@H]1C[C@H]2CC[C@H](O2)[C@H](C)C(=O)O[C@@H](C)C[C@@H]2CC[C@@H](O2)[C@@H](C)C(=O)O[C@H](C)C[C@H]2CC[C@H](O2)[C@H](C)C(=O)O[C@@H](C)C[C@@H]2CC[C@@H](O2)[C@@H](C)C(=O)O1`, the Potency entry (in assay [8]; in assay [1]; in assay [2]; in assay [3]; in assay [6]; with JEG-3) was “inactive” each time. For the same compound, the outcome in assay [4] is “inactive [at 25.7 µM]”. Moreover, the Potency in the assay with CRL-7250 is 432 nM (active); in the assay with NIH3T3 it was 86.2 nM (active); in the assay with CAOV3, 562 nM (active); in the assay on CASKI, 501 nM (active); in the assay with Es-2 it was 708 nM (active); in the assay with Hek293T it was 282 nM (active). Moreover, the values for the Potency in the assay with OV90 and in the assay on PA-1 were 447 nM (active) and 398 nM (active), respectively.

`CC(=O)O[C@H]1C[C@@H](C)O[C@H]2O[C@@H]3CC4CC[C@@H]5C(CC[C@]6(C)[C@@H](C7=CC(=O)OC7)CC[C@]56O)[C@@]4(C=O)C[C@H]3O[C@]21O` (some centres not stated): the Potency result in assay [8], in assay [1], in assay [2], in [3], in [5] and in assay [6] was “inactive” each time. For the same compound, the outcome in [4] was inactive. Also, the Potency was 43.2 nM (active) in the assay with CRL-7250; 100 nM (active) with C33A; 282 nM (active) in the assay on CAOV3; 562 nM (active) in the assay on CASKI; 126 nM (active) in the assay on Es-2; 158 nM (active) in the assay with Hek293T. Moreover, the Potency in the assay on OV90 was 562 nM (active); with PA-1, 126 nM (active); in the assay with Tov-21-G, 100 nM (active); in the assay on Tov112D it was 100 nM (active).

Regarding `CCC(C)C1NC(=O)C2CCCN2C(=O)C(CC(C)C(=O)O)OC(=O)CCNC(=O)C(C)N(C)C(=O)C(C(C)C)N(C)C1=O` (configuration not stated) (cyclo([X5]PI[NMeV][NMeA][βAla]); configuration not given here), the Potency entry in [7], in [8], in assay [1], in assay [2], in assay [3] and in [5] was “inactive” throughout. Also, the Potency entry (in assay [6]; in the assay with C33A; in the assay with CAOV3; in the assay with CASKI; in the assay on Es-2; with Hek293T) was “inactive” each time. The Potency entry in the assay with JEG-3, in the assay on OV90, in the assay with PA-1, in the assay with Tov-21-G and with Tov112D was “inactive” throughout. The call in [4] was inactive. Besides, the max response was -24.2% with CRL-7250 and 3.88% in the assay on NIH3T3.
